Experimental data from the supplement of paper PMC11417369.
± gives the standard deviation of the averaged measurements. In all, about 25,000 sequences were measured (“ln(normalized median fluorescence intensity)”: median about 10, highest 2% from about 12 on). What follows is part of a selection rich in the highest values, with near analogues and random picks from the rest.

tested on: PfAP2-G AP2 domain (GST-tagged); assay: gcPBM binding intensity (ln(normalized median fluorescence intensity)); higher = stronger DNA binding
Outline: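 GST-fused DNA-binding domains of P. falciparum, expressed in E. coli, were applied at about 25 μg on average for 1 h to an Agilent 4 × 180k array of primer-extended double-stranded 36-bp intergenic genomic probes and negative controls. Binding intensity is the highest Masliner-normalised natural-log median intensity across replicate spots of either probe orientation, measured with Alexa488 anti-GST antibody and a 488 nm scan.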

| Sequence | gcPBM binding intensity (ln) |
| --- | --- |
| TGTATTATATATACACAAATATTTATGTGTGTGTTT [XGTACX_negctrl_site475] | 10.1 ± 0.11 |
| CCATATATTTGGTATAGTACTTTTTATTTTATTTCA [XGTACX_site8933] | 11.1 ± 0.5 |
| AAAAAAAAAAAAAAAAGTACACACTTTTGCCTACAT [XGTACX_site6583] | 11.6 ± 0.86 |
| TGTTGTATTTTTACAACACACATTTAATCCATTTAA [CACACA_site1507] | 10 ± 0.27 |
| TTTTTTTAATAAAAGTGTACCAAATTATATACACAT [XGTACX_site6811] | 11.1 ± 0.64 |
| TTTTTGTTTTTTTTGTGTACTTATCAAATATATATA [XGTACX_site7273] | 11.6 ± 0.83 |
| ATACATATATAAATACGTACATATATAATTATATAT [XGTACX_site8178] | 11.6 ± 0.93 |
| ATATATATACTGTGTACACAAATATATATTATATAT [CACACA_site6104] | 11.6 ± 0.84 |
| TCTTGTTTATCAACAGCACACACAACAACAACAACA [CACACA_site8046] | 10.1 ± 0.23 |
| AAAAAAAAAAAAAAAAGTACATATATATATAATTAT [XGTACX_site7836] | 11.7 ± 0.89 |
| TTATAATATATATGTAGTACTGTTTTTTTCTATTTT [XGTACX_site7749] | 11 ± 0.63 |
| ATTTTATTAATTTGGTGTACTTAATTTATATTTTTC [XGTACX_site4947] | 11.6 ± 0.92 |
| AAAACAAATGAGTACACACACATAAAAGTTGAAAAT [CACACA_site6238] | 11.8 ± 1.3 |
| TTTATATACAAAAATGCACACGAAAAGTAATATATA [CACACA_site9387] | 10.28 ± 0.049 |
| GATAATAATAAGTGTACACATATATTTAGAAGAGTA [CACACA_site4245] | 11.5 ± 0.85 |
| ATATGTATATATGTATGTACGTACAAATTGTTGTAA [XGTACX_site8832] | 11.7 ± 0.8 |
| ATATTATCACAAGGTGGTACACAAAAAAAAAAAAAA [XGTACX_site8224] | 11.4 ± 0.95 |
| ACCTAAAATAACTACACACACATAAAAAAAAAAAAA [CACACA_site2529] | 10.1 ± 0.47 |
| AACACATAAAAAAGGTGTACCATAAAATATACATAC [XGTACX_site4478] | 11.4 ± 0.76 |
| AATAAATTAATAAGGTGTACATAAATAATTTATATA [XGTACX_site8278] | 11.5 ± 0.94 |
| CTTTAACCATATATGTGTACGTATTTTATTCATATT [XGTACX_site6212] | 11.8 ± 1.1 |
| AAATGTATAATTTTTTAATACACTTATTTAAAATAA [CACACA_negctrl_site797] | 10.1 ± 0.2 |
| GTATTATCTGCTTTTTGTACACATATATTTAAAAAA [XGTACX_site7603] | 11.4 ± 0.95 |

| Sequence | gcPBM binding intensity (ln) |
| --- | --- |
| GATATATGTATAATAACGCACACTACAAAAATAAAA [CACACA_site2100] | 10.3 ± 0.33 |
| ATTTCTAAATGTTGGTGTACGTTTTTTTATAACCTT [XGTACX_site1752] | 11.6 ± 1.1 |
| AAGGAAATATAATATACACACATAAGTGTACTTATA [CACACA_site4030] | 11.6 ± 1.1 |
| TTCTTTATTTTTTCTACACACATTATATATTCAAAG [CACACA_site5866] | 10.12 ± 0.099 |
| TTATTTCTACCTTTTTGTACACATTATTATGAAACC [XGTACX_site5325] | 11.3 ± 0.81 |
| TTTATTTATTATTATGTACACACTATATTAAAACAT [CACACA_site700] | 11.4 ± 0.87 |
| TCATATTCCAAAAAAAAAAAAAAAAAAAAAAAAATA [CACACA_negctrl_site1293] | 9.66 ± 0.3 |
| TATGTTAAAAAAAAATGTACATATGTTTTTGTTAAA [XGTACX_site4754] | 11.2 ± 0.86 |
| ATATATTTATTTTGTGCACACAACGCAAACCTTTTA [CACACA_site3508] | 10.5 ± 0.27 |
| ACCCATTGCTCACGTGCACACATAGAAAAATAATTC [CACACA_site4389] | 10.8 ± 0.58 |
| TATCTGTATATGTGTACACATATTCTTAACTCACGC [CACACA_site4255] | 11.7 ± 1 |
| AATGTTTATTTTGTTTGTACATAAAATGAATAAAAT [XGTACX_site1456] | 11.1 ± 0.77 |
| AATTTGTTATGTATATGTACATAAATAGATATATGA [XGTACX_site3930] | 11.2 ± 0.7 |
| TATTCATATTCCAAGTGTACACATAAATCCCTAATA [XGTACX_site4131] | 11.5 ± 0.9 |
| GTTGGGTAATTCGTAACACACATAAAATATATATAA [CACACA_site3986] | 10.13 ± 0.099 |
| TATATTTATTTTCTGTGTACACATATGTTGTGTATT [XGTACX_site7640] | 11.6 ± 1 |
| ATAACCACATAAAATATAATTATATATATATATATA [CACACA_negctrl_site603] | 9.87 ± 0.26 |
| TATATATATATATTGACACACATGTATTTCAATATT [CACACA_site2832] | 10.1 ± 0.21 |
| AATGAAGACTTTTTTACACACTTCATATCTTATAGA [CACACA_site7046] | 9.99 ± 0.028 |
| TGTAATAATTATTGCACGCACACAAAAACCTATAGA [CACACA_site2932] | 10.7 ± 0.4 |
| ATGCTTTTTTATAAAAGTACATAAAGTTTTTACACT [XGTACX_site7307] | 11.3 ± 0.81 |
| ATATTTATATATATATGTACATATGTGTGTTTTTAT [XGTACX_site3956] | 10.9 ± 0.51 |
| CATATTTTCTTGTGTACACATTTATTTTATACTATA [CACACA_site6032] | 11.7 ± 0.97 |

| Sequence | gcPBM binding intensity (ln) |
| --- | --- |
| AAAATTTCTTTTTTTTGTACATATATAATAATATAT [XGTACX_site7107] | 10.9 ± 0.62 |
| ATTTTGTTCGAAAGGTGTACATATACAAAAATTATG [XGTACX_site957] | 11.7 ± 1 |
| TTTTCATGTTGTAAAGCATGCTTTACTCATAAAAAA [TGCATGCA_site917] | 9.95 ± 0.23 |
| TAATTGTACGCCAATACACACAGAATTATAATGTAG [CACACA_site6201] | 11.5 ± 1 |
| TTTTCTAAATAAATAGTGCATTTATTATATATACAT [GTGCAC_site9766] | 9.97 ± 0.13 |
| TTGCATTAATTTATGTGTACATATAAATTTTTATTT [XGTACX_site3060] | 11.6 ± 0.88 |
| AATATATATTAATACACACACACATATATATATATA [CACACA_site3786] | 10.3 ± 0.47 |
| ATTGTTTTTTTTTCTTTGTGGAATGAATGAATATAT [XGTACX_negctrl_site603] | 10 ± 0.19 |
| TTATATTTTATTATGTGTACGTATATAATATAATAT [XGTACX_site6230] | 11.6 ± 0.97 |
| TCGATATATAGACACACACACTTTTAATAATTAAAT [CACACA_site7726] | 10.2 ± 0.24 |
| CCATGTCAAACATTTGCACACAAAAAAATAAAAATT [CACACA_site4546] | 10.2 ± 0.31 |
| TATATGCACTTAATATGTACACAAAAAAAAAAAAAA [XGTACX_site6199] | 11.5 ± 1.2 |
| TAATAAATCAAATGCACACACACAAAAAAAAAAAAA [CACACA_site161] | 10 ± 0.49 |
| TCTTTTGAACAAATTTGTACGTATATAAAAATATTT [XGTACX_site6547] | 11.4 ± 0.71 |
| TTATATTTATATATTTGTACGTATGTATATAATTCA [XGTACX_site2993] | 11.4 ± 0.97 |
| TTTTATACATAAATATGTACGTATATATAATGAATT [XGTACX_site1337] | 11.3 ± 0.73 |
| TATGTAACAAAAAAAAGTACACATATATATAGTGTA [XGTACX_site7772] | 11.6 ± 0.85 |
| CGCATGTATTTTGTGTGTACTAATTATAATCAACTT [XGTACX_site4709] | 11.4 ± 0.83 |
| ATGTTTGATGCTACACGTACACACCTTGCAAATATT [XGTACX_site1644] | 11.6 ± 1 |
| TAAACAGTATGCAACGCATGCGTTGTTATATATAAA [TGCATGCA_site232] | 9.88 ± 0.042 |
| TAACATTAAAATAAAAGTACTTAATAATATTAAGTA [XGTACX_site5920] | 11.1 ± 0.87 |
| TATGATATAATTATGTGTACACAATTTTTTTTTTTT [XGTACX_site1084] | 11.6 ± 0.8 |
| TCGAACGTATCATGTGTACACACAAATTGTTTTTTT [CACACA_site8623] | 11.6 ± 0.86 |

| Sequence | gcPBM binding intensity (ln) |
| --- | --- |
| ATGAACATGTGACAATGTACATTTATATCTTAAGAA [XGTACX_site4960] | 10.8 ± 0.43 |
| ATTTGCTTTTATTTTACACACTTGCTCCTGTTGTAC [CACACA_site1088] | 10.9 ± 0.42 |
| AAAGAAGGGAAACACACACACACACCCACAAAAAAA [CACACA_site3766] | 10.3 ± 0.33 |
| TATACAATATATTTTGGTACACAAACAAAAAAATAT [XGTACX_site2522] | 11.2 ± 0.82 |
| ACAAAATGTAGAAAATGTACAAAATTAACAAAAGAA [XGTACX_site5019] | 10.7 ± 0.3 |
| AGGCACGTGTTATATACACACATAATCAAATAAACT [CACACA_site7852] | 10 ± 0.11 |
| ACAGACGTTCAAAGGTGTACGCAAAATGAATAATAT [XGTACX_site7565] | 11.6 ± 1 |
| AAAAAATGAAAAAACTGTACGCAATTTTGTTTTTAT [XGTACX_site2299] | 11.7 ± 1.2 |
| TTCCTTAATCAATATTGTACTTTTTATAAATTTAGT [XGTACX_site3678] | 11.4 ± 0.85 |
| AAGAAAATTAAATTAACACACATAAATATATATATA [CACACA_site1664] | 9.85 ± 0.28 |
| TTCCAAAAAATTATTACACACATATGAGCACATATA [CACACA_site4543] | 10.1 ± 0.18 |
| TATTCAAAGAAAAACTGTACGTGTAGCAAACGTCAT [XGTACX_site7713] | 11.5 ± 0.83 |
| TGTTGTATTGAAGCTAAAAAATGAGGCAAAAAAAAA [CACACA_negctrl_site1189] | 10.2 ± 0.26 |
| AAACTAACTCTAACATGTACATATATATATATATAT [XGTACX_site6949] | 11.1 ± 0.66 |
| CAGTATTACATGAGGACACACACAAAAAAAATATAT [CACACA_site8156] | 11.3 ± 0.86 |
| GATTTTAATGGGTGTACACATTTATTTATATAAAGT [CACACA_site5317] | 11.7 ± 0.93 |
| TATAATATGTTTGATGGTACACGTAAACACCTTGCA [XGTACX_site1643] | 11.1 ± 0.68 |
| ATCTAAACCTTTTGAGCACACATATATATATATATA [CACACA_site8526] | 10.4 ± 0.3 |
| TTACATACATACAAGTGTACGCATATATTAATATTA [XGTACX_site4006] | 11.8 ± 1 |
| AATAAATAAATATATACACACATATATCTGTACATA [CACACA_site9034] | 10.9 ± 0.67 |
